Sampled rows, rich in hits. Any-hit rate of the full collection: about 7.2%.
RE007 growth inh = less growth of the S. pombe RE007 Vpr strain | S. pombe RE007 Vpr strain, BacTiter-Glo ATP luminescence, 24 h | Potency, µM (highest dose often 92.2 µM), inactives show at the top dose activity change, negative = less growth, hits mostly inhibitors | 360,000 tested, 0.21% active | AID 651644; active means well fitted falling curve with a large enough effect; inconclusive means small, poorly fitted or top-dose-only effect; inactive means no such curve, though single readings can be large or run the other way; further: nearly all actives have a fitted effect of over 50% in size
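Fission yeast strain RE007, carrying one chromosomally integrated HIV-1 vpr copy, was seeded at OD 0.01 in PMG+AL medium with 23 nL pinned compound. After 24 h at 30 °C and 99% humidity, viability was read by BacTiter-Glo luminescence.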
LASV entry inh = blocks Lassa virus binding to or entry into cells; Lassa virus pseudotype entry inhibition, cell reporter; Potency, µM (series often up to 37.9 µM), for inactives: top-dose activity change, negative = inhibition, actives largely listed as inhibitors; 300,000 tested, 1.2% active; AID 540256; calls by dose curve; tested in HEK293 cells; further: nearly all actives have a fitted effect of over 50% in size
HCV inh = inhibitors of hepatitis C virus infection. AID 651820. Huh7.5.1 HCVcc-Cre infection, luciferase reporter, 44 h. 340,000 tested, 3.4% active. Potency, µM (highest dose often 41.8 µM), for inactives: at the highest dose activity change, negative = inhibition, actives largely listed as inhibitors
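Reporter virus HCVcc-Cre (~0.5 moi) infects cells exposed to compound; seeding density 1,000 cells/well with 4 h settling beforehand. Luminescence, 15 sec read, taken 44 h post-infection following a 15 min RT substrate incubation.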
FMDV antiviral = foot and mouth disease virus antiviral activity; AID 1159524; 410,000 tested, 1.2% active; FMDV antiviral cell-based qHTS; Potency, µM (highest dose often 57.9 µM), for the others: at the highest dose activity change, negative = inhibition, usual class: inhibitors; calls by dose curve; tested in HEK293T cells; further: read-out not given here; nearly all actives have a fitted effect of over 45% in size
MARV entry inh = inhibitors of Marburg virus binding or cell entry; 300,000 tested, 1.8% active; Potency, µM (titrated, usually from 37.8 µM), inactives show at the highest dose activity change, negative = inhibition, usual class: inhibitors; Marburg virus pseudotyped entry inhibition, cell reporter; calls by dose curve; tested in HEK293 cells
Sm TGR block = inhibitors of Schistosoma mansoni thioredoxin glutathione reductase | purified TGR, DTNB reduction, TNB absorbance 405 nm | Q962Y6 | Potency, µM (doses to about 114 µM), without a hit: at the highest dose activity change, negative = inhibition, actives largely listed as inhibitors | 360,000 tested, 3% active; further: nearly all actives have a fitted effect of over 60% in size
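First, TGR (20 nM dispensed) and NADPH were mixed with compound. Second, a 15 min room-temperature incubation followed. Third, further NADPH and then DTNB were added to start the reaction. Finally, TNB absorbance was monitored kinetically.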
The depositor's hits bear a star; ? = inconclusive; . = no result given; ! = not confirmed by another sample; [ ] = another dose, or the depositor's remark. Unless noted, the call rests on the fitted dose curve; in most records, active means well fitted curve in the direction sought with a large enough effect; inconclusive means small, poorly fitted or top-dose-only effect, or another doubt; inactive means no such curve, though single readings can be large; an effect the other way counts as inactive or inconclusive. On the % scale 0 is the no-effect control and ±100 the full control effect; potency means the concentration at half of the fitted maximal effect.

SMILES	RE007 growth inh	LASV entry inh	HCV inh	FMDV antiviral	MARV entry inh	Sm TGR block
CCOc1ccc(N2C(=O)/C(=C/c3ccco3)N(C)C2=S)cc1	3%	-3%	7%	-28%	4%	50µM*
Cc1nc2ccc(S(=O)(=O)NCC(=O)N3CCc4ccccc43)cc2s1	9%	-5%	-24%	21%	20%	56µM*
CC(=O)N1c2ccc(S(=O)(=O)N3CCC(C(=O)Nc4cccc(Cl)c4C)CC3)cc2CC1C (configuration not stated)	.	-7%[46.1 µM]	.	?	.	0%
O=C(CNC(=O)OCc1ccccc1)Nc1ccc(Br)cc1C(=O)c1ccccc1Cl	-18%	1%	8.9µM*	0%	?	-11%
CN1C(=O)C(Cc2c[nH]c3ccccc23)C(=O)N(C)C1=O	.	.	15%	.	0%	14µM*
COc1ccc2cc3[n+](cc2c1O)CCc1cc2c(cc1-3)OCO2	-19%	.	.	10µM*	.	.
CC1(OC(=O)CCc2ccccc2)C(=O)C=C2C=C(c3ccc(C#N)cc3)N(Cc3ccccc3)C=C2C1=O (configuration not stated)	14%	.	40%	-14%	?	?
COC(=O)C(CC(=O)c1ccc(Br)cc1)n1cccn1 (configuration not stated)	?	-13%	7%	-3%	2%	4.5µM*
COc1cc(OC)c(NC(=O)c2noc3c2CSc2ccccc2-3)cc1Cl	.	?	.	0%	-7%[46.1 µM]	2.5µM*
COc1ccc(C(=O)NCCn2cc(SCC(=O)Nc3ccc4c(c3)OCCO4)c3ccccc32)cc1OC	.	-27%[46.1 µM]	.	?	-9%[46.1 µM]	3%
Cc1ccc(-n2c(=O)c3ccccc3n(CC(=O)Nc3cccc(C(F)(F)F)c3)c2=O)cc1	.	-30%[46.1 µM]	.	-14%	-11%[46.1 µM]	-2%
Cc1noc(C)c1C(=O)Nc1ccc(N(C)C)cc1	-4%	.	11%	?	.	-3%
COC(=O)C1=C(c2ccccc2OCc2ccccc2)C[C@@H]2CC[C@H]1N2C(=O)NCc1cccc(C(F)(F)F)c1	9%	.	?	-17%	.	1%
O=C(Nc1ccc2c(c1)CN(Cc1ccc(CO)o1)CC2)c1ccc(C(F)(F)F)cc1	-8%	?	11µM*	0%	?	-32%
FC(F)(F)c1cc(-c2ccc(Cl)cc2)nc(NCc2cccnc2)n1	2%	-26%	11µM*	?	-21%	-6%
COC(=O)N/N=C/c1c(C)c(C(=O)c2ccc(F)cc2)n2ccccc12	1%	?	?	35µM*	?	2%
COc1ccc(O)c(/C=N/n2c(-c3ccco3)csc2=Nc2cccnc2)c1	9%	?	-1%	?	-2%	-16%
COC(=O)C1=C(c2cccc(OCc3ccccc3)c2)C[C@@H]2CC[C@H]1N2C(=O)NC1CCN(Cc2ccccc2)CC1	-20%	.	10µM*	?	.	-3%
COc1cccc(-c2csc(N3CCN(C(=S)Nc4ccc(Cl)cc4)CC3)n2)c1	2%	-26%	13µM*	.	?	-4%
Cc1c(NC(C)C)c(=O)n(-c2ccccc2)n1C	7%[18.4 µM]	.	0.56µM*	-15%	.	?
COc1ccccc1N1C(=O)c2cccnc2C1=O	-12%	.	7%	-1%	.	56µM*
COc1cccc(CN(C(=O)c2ccco2)C2CCS(=O)(=O)C2)c1 (configuration not stated)	4%	.	13%	12%	.	-5%
Cc1ccc(OCC(O)Cn2c(=N)n(CCN3CCCCC3)c3ccccc32)cc1 (configuration not stated)	-10%	?	2.5µM*	?	8.2µM*	10%
COc1cc(NC(=O)Cn2nc(C(F)(F)F)c3c2CCC3)cc(OC)c1OC	.	-4%[46.1 µM]	.	?	?	4%
COC(=O)C(CC(=O)c1ccc(C)cc1)n1cccn1 (configuration not stated)	-12%	.	3%	9%	.	?
SMILES	RE007 growth inh	LASV entry inh	HCV inh	FMDV antiviral	MARV entry inh	Sm TGR block
CCOC(=O)c1sc(NC(=O)C(C)Sc2nc(-c3ccccc3)cc(C(F)(F)F)n2)c(C(=O)OC)c1C (configuration not stated)	.	-21%[46.1 µM]	.	-13%	2%[46.1 µM]	-1%
Cc1cc2c(n1-c1ccc(C(=O)O)cc1)CCCCC2	.	.	.	.	.	25µM*
CC(=O)Nc1cc2c(c([N+](=O)[O-])c1C)C(C)(C)CC2(C)C	-10%	-7%	-23%	0%	?	.
N#Cc1cccc(NC(=O)N2CCCC3(CCN(C(=O)c4cnccn4)CC3)C2)c1	.	.	.	-9%	.	.
CCOc1ccc(NC(=O)CN(C)C(=O)c2cn(-c3ccc(C)cc3)nc2-c2cccc(OC)c2)cc1OCC	1%	-29%	?	-5%	11µM*	.
Cc1nc(-n2nc(C)c(Cc3ccc4c(c3)OCO4)c2C)sc1C(=O)Nc1cccc(Cl)c1	.	5%[46.1 µM]	.	?	8%[46.1 µM]	-15%
COc1ccc(-c2cc(C(=O)NCCN3CCOCC3)c3ccccc3n2)cc1	9%	-13%	6%	32%	6%	-10%
O=C(Nc1ccc(OCC(F)(F)C(F)F)c(C(F)(F)F)c1)c1ccccc1	3%	-16%	10µM*	?	-20%	.
COc1ccc(/C(N)=N/OC(=O)c2ccco2)cc1	-22%	7.1µM*	16%	-45%	?	18%
CC(C)[C@@H]1CC[C@@H](C)C[C@H]1OC(=O)C[n+]1cc(-c2ccc(Cl)cc2)n2c1CCCCC2	8%	?	-15%	?	?	-1%
CCN(C(=O)c1c(C)cc(=O)oc1C)c1ccc2c(c1)OCO2	7%	0%	24%	3%	10%	0%
COc1cccc2cc(C(=O)C3=C(O)C(=O)N(CCCN4CCOCC4)C3c3ccncc3)oc12 (configuration not stated)	.	.	.	.	-1%	.
Cn1c(=O)oc2cc(S(=O)(=O)CCC(=O)N3CCN(c4cccc(Cl)c4)CC3)ccc21	.	10%[46.1 µM]	.	-28%	.	4%
O=C1CCCC(O)=C1C(C#Cc1ccccc1)C1=C(O)CCCC1=O	?	-20%	?	-11%	?	3.2µM*
CCOC(=O)N1CCN(C(=O)CN(c2cc(C)ccc2OC)S(=O)(=O)c2ccc(C)cc2)CC1	.	-5%[46.1 µM]	.	20%	2%[46.1 µM]	3%
COc1cc2c(cc1NCc1ccc3c(c1)OCO3)oc1ccccc12	-2%	?	?	46%	?	-9%
CCCN1C(=O)/C(=C/c2nc3ccccc3c(=O)[nH]2)c2ccccc21	-4%	-7%	6%	0%	?	3%
CCOC(=O)c1cccc(NC(=O)[C@@H](c2ccccc2)N2Cc3ccccc3C2=O)c1	.	-16%[46.1 µM]	.	69%	?	1%
COc1ccccc1-c1ccc(NC2CCCCC2)nn1	-7%	25%	22µM*	47%	?	7%
Cc1c(CC(=O)NCCCC(=O)O)c(=O)oc2cc3c(cc12)CCC(C)(C)O3	-8%	?	12%	6.3µM*	?	-17%
